# Assays:
# Format in all cases: functional
# Plasmodium falciparum [1] = experiment: GSK_TCMDC: Inhibition of Plasmodium falciparum 3D7 in whole red blood cells, using parasite LDH activity as an index of growth. Test compounds present at 2uM
# Plasmodium falciparum [2] = experiment: GSK_TCMDC: Inhibition of Plasmodium falciparum Dd2 in whole red blood cells, using parasite LDH activity as an index of growth. Test compounds present at 2uM
# HepG2 = experiment: GSK_TCMDC: Percent inhibition of human HepG2 cell line. Test compounds present at 10uM.
SMILES,Inhibition (Plasmodium falciparum [1]) [%],Inhibition (Plasmodium falciparum [2]) [%],Inhibition (HepG2) [%]
COc1ccccc1C1CCN(CCCCNC(=O)c2ccc(NC(=O)c3ccc(Cl)cc3)cc2)CC1,95,12,21
Nc1ccc(-c2ccc3ccnc(N)c3c2)cc1,100,68,38
COc1cccc(CCNCc2ccc(-c3cccc(CNC4CCCC4)c3)cc2)c1.O=C(O)C(F)(F)F,100,45,14
O=C(C1COc2ccccc2O1)N(CCCn1ccnc1)Cc1csc(-c2ccc(CNCc3ccccc3)cc2)n1.O=C(O)C(F)(F)F (stereo not given),100,18,15
CC(=O)N(C)/N=C/[C@H](CCc1ccccc1)NC(=O)[C@H](CC(C)C)NC(=O)c1cccc(OCCN2CCOCC2)c1,89,65,5
CN1CCN(Cc2cc3cc(NC(=O)/C=C/c4ccc(Cl)cc4)ccc3s2)CC1.Cl,100,20,51
Cc1cc(C)c(C(=O)Nc2n[nH]c3nnc(-c4cccc(F)c4F)cc23)c(C)c1,90,0,0
O=C(O)C(F)(F)F.c1cncc(CCNCc2ccc(-c3ccc(-c4nc5ccccc5[nH]4)s3)cc2)c1,100,99,35
Cc1ccc2nc(-c3ccc(C(=O)NC4CCN(Cc5ccccc5)CC4)cc3)[nH]c2c1C,100,46,22
CC1N=C(N)N=C(N)N1OCc1cccc2ccccc12 (stereo not given),93,4,66
COc1ccc(Nc2nccc(N3CCC(NC(=O)Nc4cccc(C(C)=O)c4)C3)n2)cc1 (stereo not given),98,79,29
CNc1cc(-c2ccc3ccnc(N)c3c2)nc(N)n1.O=CO,100,81,23
O=C(Cn1c(CCc2cccc(F)c2F)nc(=O)c2ccccc21)N(CCN1CCCC1)Cc1ccc(-c2ccc(C(F)(F)F)cc2)cc1.O=C(O)C(O)C(O)C(=O)O,100,37,63
Cc1cc(N2CCNCC2)c2cc(NC(=O)Nc3ccc(Cl)c(Cl)c3)ccc2n1.Cl,100,86,23
O=c1cnc2ccc(F)cc2n1CCN1CCC(NCc2cc(-c3ccccc3)cs2)CC1,91,14,0
Cc1c(F)cc(C(=O)NC2CC2)cc1-c1ccc2c(c1)c(C)nn2S(=O)(=O)c1cccs1,91,92,34
COc1cc(Nc2nc(N)n(C(=O)c3ccc4c(c3)OCO4)n2)cc(OC)c1OC,90,40,60
O=C(O)C(F)(F)F.c1ccc(-n2ncc(CNCc3ccc(-c4ccc(-c5nc6ccccc6[nH]5)s4)cc3)n2)cc1,93,46,27
Cc1[nH]c(C)c(-c2cc3ccccc3o2)c(=O)c1Cl,92,13,1
CC(C)(CNCCOc1ccc(Cl)cc1)c1nc(-c2ccnc(N)n2)c(-c2ccc(Cl)c(O)c2)[nH]1.Cl,97,19,45
C=Cc1cc(NC(=O)N2CCc3cc(OC)c(C(F)(F)F)cc32)cc(-c2cccnc2)c1,92,20,7
CCCc1ccc(C2CCN(CCCCNC(=O)c3ccc(NC(=O)c4ccc(Cl)cc4)cc3)CC2)cc1,100,100,39
COc1cc2c(cc1OCCN1CCC(N3CCCCC3)CC1)N(C(=O)/C=C/c1ccccc1OC(F)(F)F)CC2.Cl,100,93,64
CC(C)(C)c1ccc(NC(=O)c2ccc(CN3CCCN(Cc4cccc(Cl)c4)CC3)cc2)cc1.O=C(O)C(F)(F)F,96,7,43
CN(CCCN(C)c1cc(NC(=O)c2ccc(F)cc2)ccn1)Cc1cccc(F)c1.O=C(O)C(F)(F)F,83,60,0
COc1cc(NC(=O)Nc2ccc([N+](=O)[O-])cc2OC)c(OC)cc1Cl,87,6,38
CS(=O)(=O)Nc1ccc(OCCCCCCOc2ccc(NS(C)(=O)=O)cc2)cc1,93,82,3
Cc1cccc2nc(-c3cccc(-c4ccc(NC(=O)Cc5ccccn5)cc4)c3)[nH]c12,94,57,25
COc1ccc(C=NNc2ccnc3cc(F)c(C)cc23)c2ccccc12,100,85,0
Clc1ccc2c(Cl)c(CNCCCNc3nc4ccccc4[nH]3)[nH]c2c1,100,7,38

# From ChEMBL document CHEMBL1157539, “Thousands of chemical starting points for antimalarial lead identification” (Nature, 2010)
